Compound activity (PubChem BioAssay)
Shown are actives, neighbours in structure and some others; about 3.2% of the full set was active somewhere.
RE007 growth inh – less growth of the S. pombe RE007 Vpr strain | S. pombe RE007 Vpr strain, BacTiter-Glo ATP luminescence, 24 h | Potency, µM (titrated, usually from 92.2 µM), hits mostly inhibitors | actives 0.21% (n = 360,000) | AID 651644; active = well fitted falling curve with a large enough effect; inconclusive = small, poorly fitted or top-dose-only effect; inactive = no such curve, though single readings can be large or run the other way; note: nearly all actives have a fitted effect of over 50% in size
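Fission yeast RE007 carrying one integrated HIV-1 vpr copy, seeded at OD 0.01 in PMG+AL medium with 23 nL pinned compound. Grown 24 h at 30 degrees; viability read by BacTiter-Glo luminescence after 5 min.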
AMA1-RON2 inh – disrupts binding of P. falciparum AMA1 to RON2. AlphaScreen AMA1-biotinylated RON2 peptide binding. Potency, µM (titrated, usually from 58.2 µM), usual class: inhibitors. actives 0.2% (n = 360,000). AID 720542; note: nearly all actives have a fitted effect of over 45% in size
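AMA1 (3D7) with his tag at 25 nM final met compounds first, then biotinylated RON2 peptide at 25 nM; detection used donor plus acceptor beads, 10 µg/mL apiece, read by AlphaScreen after 30 min at room temperature.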
AmpC detergent – inhibitors of E. coli AmpC beta-lactamase with detergent; AID 485294; P00811; actives 0.041% (n = 370,000); Potency, µM (top dose mostly 114 µM), hits mostly inhibitors; AmpC hydrolysis of nitrocefin, absorbance 480 nm, 0.01% Triton; note: nearly all actives have a fitted effect of over 25% in size
Target sequence (P00811 whole entry, looked up): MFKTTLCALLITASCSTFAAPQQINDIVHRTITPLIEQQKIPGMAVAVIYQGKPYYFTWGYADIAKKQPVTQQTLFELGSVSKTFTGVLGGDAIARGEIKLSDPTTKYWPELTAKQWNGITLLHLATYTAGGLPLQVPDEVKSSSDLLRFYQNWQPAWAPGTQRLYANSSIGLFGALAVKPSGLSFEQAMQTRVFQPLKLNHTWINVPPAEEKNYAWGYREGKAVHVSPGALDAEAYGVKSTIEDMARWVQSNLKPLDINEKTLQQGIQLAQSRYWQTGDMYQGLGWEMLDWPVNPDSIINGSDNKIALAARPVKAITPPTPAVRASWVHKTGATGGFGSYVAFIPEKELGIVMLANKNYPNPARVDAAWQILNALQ
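AmpC (5.3 nM in the dispensed reagent) in 20 mM phosphate pH 7.0 with 0.01% (detergent screen) or 0.0001% Triton X-100 was preincubated with compounds for 15 min at room temperature. Nitrocefin was then added from an 800 uM solution, and hydrolysis was followed at 480 nm.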
AmpC inh no detg – AmpC beta-lactamase inhibition without detergent; AmpC nitrocefin hydrolysis, absorbance 480 nm, 0.0001% Triton; Potency, µM (titrated, usually from 57.1 µM), hits mostly inhibitors; actives 0.52% (n = 330,000); AID 485341; note: nearly all actives have a fitted effect of over 20% in size
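AmpC (5.3 nM in the dispensed reagent) in 20 mM phosphate pH 7.0 with 0.01% (detergent screen) or 0.0001% Triton X-100 was preincubated with compounds for 15 min at room temperature. Nitrocefin was then added from an 800 uM solution, and hydrolysis was followed at 480 nm.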
Sm TGR block – S. mansoni TGR enzyme inhibition | Q962Y6 | purified TGR, DTNB reduction, TNB absorbance 405 nm | Potency, µM (top dose mostly 114 µM), most hits filed as inhibitors | actives 3% (n = 360,000); note: nearly all actives have a fitted effect of over 60% in size
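TGR 20 nM + NADPH 100 uM (dispensed conc.), cpd preinc 15 min RT; start with NADPH (500 uM addition) then DTNB (15 mM addition). Kinetic TNB absorbance, 405 nm filter. Four-parameter Hill fit across titration.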
Hits are given with their value; n = inactive; u = inconclusive; x = no result given; [ ] = remark or other dose. Unless noted, calls come from the whole dose curve; as a rule, active = well fitted curve in the direction sought with a large enough effect; inconclusive = small, poorly fitted or top-dose-only effect, or another doubt; inactive = no such curve, though single readings can be large; an effect the other way counts as inactive or inconclusive.

SMILES	RE007 growth inh	AMA1-RON2 inh	AmpC detergent	AmpC inh no detg	Sm TGR block
O=C(CSc1nnc(-c2cccs2)n1CC1CCCO1)N1CCCC1 (stereo not given)	n	n	n	n	x
CC(C)(C)CN1CCNC(=O)C1CC(=O)NCCc1ccccc1F (stereo not given)	n	n	n	n	50µM
CCc1ccccc1OCC(=O)Nc1ccc(S(N)(=O)=O)cc1	n	n	n	n	n
CCCCn1c(NCc2ccc3c(c2)OCO3)nc2ccccc21	n	n	u	n	n
O=C(O)c1cc(N2N=C(C(F)(F)F)/C(=C/C=C/c3ccco3)C2=O)ccc1Cl	n	u	n	n	10µM
CC(C)c1ccc(Nc2nc3ccc(C(=O)c4ccccc4)cc3n3cnnc23)cc1	x	x	n	x	n
Cc1nc2ccc(NC(=S)NCc3ccccc3)cc2nc1C	n	n	n	n	40µM
O=S(=O)(Nn1c(O)c(C=C2N=c3ccccc3=N2)sc1=S)c1ccccc1	n	n	n	n	11µM
COC(=O)c1sc2nc(-c3ccco3)ccc2c1N	n	n	u	n	2.8µM
CC(C)(C)OC(=O)N1CCC(c2c(C(=O)N3CCN(c4ncccn4)CC3)cnn2-c2ccc(F)cc2)CC1	x	x	n	x	n
CCCCNC(=O)CCn1c(=O)c2ccccc2n(Cc2ccccc2C#N)c1=O	x	x	n	x	n
Cc1cccc(N2CCC(N3CCN(C4CCCCC4)C(CCO)C3)CC2)c1C (stereo not given)	n	n	n	n	5µM
Cc1cccnc1NC(=S)NC(=O)/C=C/c1ccco1	u	n	n	n	u
COc1cc(C(=O)Nc2ccccc2OCc2cc(=O)n3c(C)csc3n2)cc(OC)c1OC	x	x	n	x	n
CCCCN(C)CCCNC(=O)CN1C(=O)COc2ccc(S(=O)(=O)N3CCC(C)CC3)cc21	x	x	n	x	n
CCOc1ccc(CCN2C(=O)C(=O)N([C@@H](Cc3ccccc3)CN3CCC[C@H]3CN3C(=O)C(=O)NC[C@@H]3CC(C)C)C[C@@H]2Cc2ccc(O)cc2)cc1	n	n	x	x	x
CC(C)C[C@@H]1NC(=O)[C@H](Cc2ccc(O)cc2)NC(=O)c2cc([N+](=O)[O-])cc(I)c2NCCC[C@@H](C(N)=O)NC1=O	n	n	u	3.98µM	n
Cc1ccccc1[C@]1(C)ON(c2ccccc2C(F)(F)F)C1=O	x	x	n	n	n
S=C(NCc1ccncc1)Nc1ccc(Cl)cc1Cl	n	n	n	n[2.29 µM]	35.5µM
CC(C)(C)c1ccc(CN2N=Nc3ccccc3S2(=O)=O)cc1	n	n	n	n	12.6µM
O=C1/C(=C/N(C(=O)c2ccco2)c2ccc(Br)cc2)Sc2ccccc21	n	n	u	n	13µM
Cc1ccc(C)c(-c2csc(-c3c(N)c(C(=O)c4ccc5c(c4)OCO5)n4ccccc34)n2)c1	x	x	n	x	n
CC(C)NC(=O)Cn1nc(N2CCN(c3ccccc3)CC2)ccc1=O	x	x	n	x	n
CCOC(=O)C(CC)Sc1nnc2[nH]c(=O)cc(C)n12 (stereo not given)	x	x	n	x	n
CCOC(=O)C1=C(CSc2nc(C)ccc2C#N)OC(N)=C(C#N)C1c1cccc(OC)c1OC (stereo not given)	n	n	u	n	12.6µM
SMILES	RE007 growth inh	AMA1-RON2 inh	AmpC detergent	AmpC inh no detg	Sm TGR block
COc1ccc(CCn2c(SCC(=O)Nc3cc(C)on3)nc3ccccc3c2=O)cc1OC	n	n	n	n	n
Cc1nnc(NC(=O)c2nc(S(=O)(=O)Cc3ccccc3C)ncc2Cl)s1	n	n	u	n	25µM
O=C(O)CCCCCNS(=O)(=O)c1cccc2c1C(=O)c1ccccc1C2=O	u	u	n	n	50µM
CCOc1ccc(-c2nnc(SCC(=O)Nc3cccc(C#N)c3)o2)cc1	x	x	n	x	10µM
Cc1[nH]c(=O)[nH]c(=O)c1/C=N/NC(=O)CCNC(=O)OC(C)(C)C	n	n	n	n	n
CCN(C(=O)CCS(=O)(=O)c1cc2c(cc1C)NC(=O)CO2)c1cccc(C)c1	x	x	n	x	n
CC1=CC(c2ccccc2)n2nc(N3C(=O)c4ccccc4C3=O)nc2N1 (stereo not given)	n	n	n	n	35.5µM
Cc1nc(Sc2nnnn2-c2ccccc2)c(C#N)c(C)c1C	n	n	u	n	n
S=C(Nc1ccccc1)Nc1nccs1	x	n	n	n	11.2µM
Cc1cccc(CS(=O)(=O)Cc2ccc(C(=O)NCc3ccccc3)o2)c1	n	n	n	n	44.7µM
CC(Nc1ccc(N2CCOCC2)cc1)C(=O)N1c2ccccc2CC1C (stereo not given)	n	n	n	n	79µM
Cc1ccc(C2=NN(C(=O)CCl)C(c3ccco3)C2)o1 (stereo not given)	n	n	n	n	7.1µM
Cc1cc(NC(=O)n2ncc3c(C)cccc32)ccc1Br	x	x	n	x	n
Cc1nc(-c2ccc(S(=O)(=O)NCc3ccc(N(C)C)cc3)cc2)co1	x	x	n	x	n
CC(=O)Nc1sc(N)nc1-c1ccccc1	n	n	u	n	n
Cc1ccc(S(=O)(=O)CCC(=O)NCc2ccco2)cc1	n	n	n	n	40µM
O=C(NCc1ccccc1)C1CCN(S(=O)(=O)c2cccc3cccnc23)CC1	n	n	u	n	n
CCN=c1scc(-c2cccs2)n1/N=C/c1cc(OC)ccc1O	n	u	u	n	n
C/C(=N\NC(=O)c1ccc(NS(=O)(=O)c2cccs2)cc1)c1ccc2c(c1)OCO2	n	n	n	18µM	n
COc1ccc(S(=O)(=O)c2c(Nc3ccc(C)cc3C)sc(C(=O)c3ccc(F)cc3)c2N)cc1	x	x	n	x	n
CCOC(=O)c1sc(N2C(=O)c3oc4ccccc4c(=O)c3C2c2ccc(C(C)(C)C)cc2)nc1C (stereo not given)	x	x	n	x	n
COc1cccc(Cn2nnc(C(=O)NCc3ccc4c(c3)OCO4)c2N)c1	n	n	n	35.5µM	n
CCN1CCCc2cc(CN(CCN3CCOCC3)C(=O)Nc3ccc(C)c(C)c3)ccc21	n	11µM	u	n	n
O=[N+]([O-])c1ccc(N2CC2)c([N+](=O)[O-])c1	u	n	x	x	x
Cc1ccc(NC(=O)C2CCN(c3nc4ccccc4[nH]3)CC2)cc1Cl	x	x	n	x	n
SMILES	RE007 growth inh	AMA1-RON2 inh	AmpC detergent	AmpC inh no detg	Sm TGR block
CN(C)CCCNCC(=O)c1c(-c2ccccc2)n(C)c2ccccc12	n	u	u	n	50µM
Nc1cc(N)nc(SCC(=O)NCc2ccco2)n1	n	n	n	n	n
C(=C1/CCCC2=C1Nc1ncnn1C2c1ccccc1)/c1ccccc1 (stereo not given)	x	x	n	n	0.5µM
CCOC(=O)C1(CCc2ccccc2)CCN(C2Cc3ccccc3C2)CC1	n	n	n	n	n
Cc1[nH]c(=O)[nH]c(=O)c1/C=N/NC(=O)[C@H](C)N	n	n	n	n	50µM
Cc1ccc(-c2csc(=Nc3ccccc3)n2Cc2ccc3c(c2)OCO3)cc1C	x	x	n	x	n
Cc1oc2c(cc(NS(=O)(=O)c3ccc(C(C)C)cc3)c3ccccc32)c1C(=O)O	n	n	n	n	u
O=S(=O)(c1ccccc1F)N1CCN(Cc2cc3c(cc2O)OCO3)CC1	n	n	n	n	0.708µM
O=C/C=C/c1coc2ccc3ccccc3c2c1=O	n	n	n	n	n
COc1ccc(OC)c(C(c2c(O)nc(SC)[nH]c2=O)c2c(O)nc(SC)[nH]c2=O)c1	n	n	n	n	1.41µM
